# Test results: publication PMC12548414
# Hit rate of the full screen: of about 1,600 compounds, about 20 (1%) showed an effect of 50% or more. Shown is part of a subset that was picked to be rich in strong results.
# System: T1, E. coli pLC1021 (luc-trpAt trans-translation reporter)
# T1 construct: pLC1021 luc-trpAt reporter strain
# Design: species or system Escherichia coli pLC1021; luc-trpAt non-stop luciferase reporter; luminescence rises when trans-translation is inhibited; normalized to KKL-35 and DMSO
# Conditions: reporter signal, KKL-35 = 100%; rise means trans-translation inhibition; 2 h, 20 µM
# In short: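 Cells carrying the non-stop luc-trpAt reporter were exposed to 20 µM compound for 2 h at room temperature, then Bright-Glo was added and luminescence read at 560 nm after 10 min. Signals were normalised per plate to DMSO and 20 µM KKL-35 wells. Hits: activity one SD above the median; ≥2 biological repeats averaged.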
row,SMILES,% activation [%]
1,C#CCOc1cccc(CN2CCn3cccc3C2CC)c1 (centres unmarked) [KKL-0516],0
2,CCc1cc(C(=O)OC)c(N=C(S)NCc2ccc(Cl)c(Cl)c2)s1 [KKL-1547],0
3,CC(=O)NC(=S)NNC(=O)c1ccc(C(C)(C)C)cc1 [KKL-0588],143
4,Cc1[nH]c2ccccc2c1/C=C1\SC(=N)N(c2nccs2)C1=O [KKL-1143],6
5,CCCOC(=O)c1ccc(NC(=S)NC(=O)c2ccc(Cl)cc2)cc1 [KKL-0761],3
6,O=C(CN1CCN(Cc2ccccc2)CC1)Nc1ccc([N+](=O)[O-])cc1C(=O)c1ccccc1 [KKL-1480],0
7,Cc1ccc(C(=O)NC(=S)Nc2ccc(S(=O)(=O)NC(C)C)cc2)cc1Br [KKL-0593],0
8,CN1CCN(c2cc(-c3ccc(F)cc3)nc(-c3ccncc3)n2)CC1 [KKL-1844],0
9,O=C(Nc1ccc(-c2nc3ccccc3c(=O)o2)cc1)c1ccccc1I [KKL-1501],2
10,O=C(Nc1nnc(-c2ccc(Cl)s2)o1)c1ccc(Cl)s1 [KKL-1762],0
11,Cc1ccccc1OCCCON1C(=N)N=C(N)NC1(C)C [KKL-1698],11
12,CCC(NC(=O)c1cnc(C(C)(C)C)nc1)c1ccc(F)cc1 (centres unmarked) [KKL-0932],5
13,Cc1ccc2nc(C(F)(F)F)c(C(=O)NCc3cc(Cl)cc(Cl)c3)n2c1 [KKL-1785],16
14,O=C(Cc1ccc(F)cc1)Nc1nc(-c2ccccn2)cs1 [KKL-1688],13
15,N#CCc1ccc(NC(=O)/C=C/c2ccc([N+](=O)[O-])o2)cc1 [KKL-1204],0
16,CCn1cc(C(=O)O)c(=O)c2cc(F)c(N3CCN(C(S)=Nc4cc(C(F)(F)F)ccc4Cl)CC3)cc21 [KKL-1476],5
17,CCn1cc(C(=O)O)c(=O)c2cc(F)c(N3CCNCC3)cc21 [KKL-0831],56
18,CCC(C)c1ccc(O)c(NC(=S)NC(=O)c2ccc(-c3ccc(Cl)cc3)o2)c1 (centres unmarked) [KKL-0745],0
19,CC12CC3CC(C)(C1)CC(CNCc1ccccc1O)(C3)C2 [KKL-1484],3

row,SMILES,% activation [%]
1,O=C(O)c1ccc(NC(=S)NC(=O)c2ccc(-c3ccccc3)cc2)cc1 [KKL-1292],0
2,COc1ccc(N=c2cc(-c3ccc(O)cc3)oc3ccccc23)cc1 [KKL-0846],0
3,C(=C\c1nc(N2CCCC2)c2ccccc2n1)/c1ccccc1 [KKL-1269],0
4,COc1ccc(CNCc2cn(-c3cccc(F)c3)nc2-c2ccc(C)o2)cc1 [KKL-0321],0
5,Cc1ccc(C(=O)NCCC2=CCCCC2)cc1Br [KKL-1393],0
6,NC1CCc2nc(-c3ccncc3)nc(Nc3ccc(C(F)(F)F)cc3)c2C1 (stereo not drawn) [KKL-0539],620
7,CN1CCN(c2ccc(NC(=S)NC(=O)c3ccc(-c4cccc(Cl)c4)o3)cc2)CC1 [KKL-0357],18
8,CCc1ccc(Nc2nnc(SCc3cc(C)on3)s2)cc1 [KKL-1791],0
9,COC(=O)CSc1nc(N)c2c3c(sc2n1)CCCC3 [KKL-0994],9
10,CCCCc1cccc(C(=O)Nc2nnc(S(=O)(=O)CCCC)s2)n1 [KKL-1853],6
11,CSc1nc2nc3c(c(O)n2n1)CCCC3 [KKL-1033],0
12,Cc1cc(Nc2ccccc2)n(-c2nc3ccccc3[nH]2)n1 [KKL-0835],21
13,Cc1nn(-c2ccc(F)cc2)c2nc(O)c(CNCc3ccccc3F)cc12 [KKL-0342],0
14,CCc1c(C)c2ccc(OCC(=O)OC)c(C)c2oc1=O [KKL-1278],0
15,CSCCC(=O)N1CCCC(C(=O)Nc2cccc(-c3cccc(C)c3)c2)C1 (centres unmarked) [KKL-0499],0
16,NC1CCc2nc(-c3cccnc3)nc(Nc3cccc(C(F)(F)F)c3)c2C1 (stereo not drawn) [KKL-0530],124
17,Cc1ccc(Cl)cc1N=C1C=C(NS(=O)(=O)c2cccs2)c2ccccc2C1=O [KKL-1115],0
18,Cc1ccc(NC(=O)C(Cl)Cl)cc1[N+](=O)[O-] [KKL-1373],4
19,O=C(Nc1ccco1)N1CCN(Cc2cccs2)CC1 [KKL-1841],1

row,SMILES,% activation [%]
1,O=C(C=Cc1ccco1)N1CCN(Cc2ccc3c(c2)OCO3)CC1 [KKL-1821],0
2,N#Cc1cc2c(ccc3ccccc32)oc1=O [KKL-1386],0
3,COc1ccc2[nH]c(CNCCc3nc4cc(Cl)ccc4[nH]3)cc2c1 [KKL-1215],0
4,O=C(C[n+]1nc(CNc2ccc(Cl)cc2)n2c1CCCCC2)c1ccc(Br)cc1 [KKL-1021],9
5,O=C(Nc1ccc(Cl)cc1C(F)(F)F)c1ccc([N+](=O)[O-])o1 [KKL-0712],0
6,CN1CCN(c2cc(-c3ccncc3)nc(-c3ccccc3)n2)CC1 [KKL-1795],237
7,O=C(NCCCc1ccc(F)cc1)c1cc(-c2ccccn2)[nH]n1 [KKL-0693],0
8,COC(=O)COc1ccc2c(=O)c(-c3ccccc3Cl)c(C)oc2c1 [KKL-0748],0
9,O=C(Nc1nccs1)c1ccc(CSc2ccccc2)o1 [KKL-0586],0
10,CN(C)S(=O)(=O)c1ccc(C(=O)Nc2nnc(-c3ccc(Cl)s3)o2)cc1 [KKL-1747],1
11,Clc1cc(Br)ccc1OCCCCn1ccnc1 [KKL-1286],0
12,Cc1ccc2[nH]c3c(c2c1)CCCC3NCCCOc1ccc(F)cc1 (stereo not drawn) [KKL-0771],84
13,O=C(c1ccc(Cl)cc1)c1ccc(CSc2nnc(-c3ccccc3)o2)o1 [KKL-1212],0
14,NC1CCc2nc(-c3ccncc3)nc(Nc3ccc(Cl)cc3)c2C1 (stereo not drawn) [KKL-0326],797
15,Clc1ccc(OCCCCCn2ccnc2)c(Cl)c1 [KKL-0421],0
16,O=C(CCCSc1ccccc1)Nc1nc(-c2ccccn2)cs1 [KKL-0800],1
17,Cc1c(C(=O)Oc2cccc3cccnc23)cccc1[N+](=O)[O-] [KKL-0952],8
18,CSc1ncc(C(=O)NC2(c3ccccc3)CCCC2)cn1 [KKL-0465],0
